Data on 28 compounds can be found in ChEMBL document CHEMBL4513146, “CO-ADD screening of Karazin Kharkiv National University (Ukraine) compounds”.

Potency and affinity values are given separately.

For assay [1], the system named is Klebsiella pneumoniae. The note with it: Concentration 32 ug.mL-1;; ASSAY_TEST Inhibition of Bacterial Growth; detection method Absorption (OD600); MEDIA CAMHB; plate type 384well; NBS; CORNING #3640; time 18 hr.
Assay [2] has as its system Candida albicans. The note with it: Concentration 32 ug.mL-1; ASSAY_TEST Inhibition of Fungal Growth; detection method Absorption (OD530).
In assay [3] the test system is Cryptococcus neoformans. The following applies: Concentration 32 ug.mL-1; ASSAY_TEST Inhibition of Fungal Growth; detection method Resazurin; Absorption (OD600-OD570); plate type 384well; NBS; CORNING #3640.

In the case of `COc1ccc(N2CCN(C(=O)Cn3nc4c(Oc5ccc(C)cc5)nccn4c3=O)CC2)cc1`, the Inhibition in assay [1] was 7.21%; in assay [2], 1.27%; in assay [3], -9.68%.
The corresponding values for `COc1ccccc1-n1ccn2c(SCC(=O)Nc3ccc(C)c(F)c3)nnc2c1=O` are 8.02%, 2.55% and -5.32%.
On to `O=S(=O)(c1ccc2nncn2c1)N(Cc1ccccc1F)c1ccc2c(c1)OCCO2`, for which the Inhibition in assay [1] is on record as 4.19%; in assay [2], 7.13%; in assay [3] it was -6.58%.
In the case of `COc1ccc(NC(=O)Cn2nc3c(Sc4ccccc4)nc4ccccc4n3c2=O)cc1Cl`, the Inhibition in assay [1] is listed as 5.63%; in assay [2], 1.75%; in assay [3], -17.25%.
As to `Cc1cc2nn(CC(=O)NCc3ccccc3)c(=O)n2c(Nc2ccc(C)c(F)c2)n1`, the Inhibition in assay [1] is 12.56%; in assay [2] it was 6.49%; in assay [3], -3.12%.
The corresponding values for `CC(C)Cn1c(=O)c2sccc2n2c(=O)n(Cc3ccc(Br)cc3)nc12` are 4.98%, -2.24% and -27.05%.
The corresponding values for `COc1cc(NC(=O)C(C)Sc2nnc3c(=O)n(-c4ccc(C)c(C)c4)ccn23)cc(OC)c1` (centres undefined) are 1.23%, 2.85% and -8.2%.
Regarding `CC(C)c1ccc(N(Cc2ccccc2F)S(=O)(=O)c2cccn3cnnc23)cc1`, the Inhibition in assay [1] is 6.21%; in assay [2], -0.83%; in assay [3], -6.6%.
The corresponding values for `Cc1ccc(NC(=O)Cn2nc3c(Sc4cccc(F)c4)nccn3c2=O)cc1F` are 11.17%, 0.17% and -11.09%.
With `CC(=O)c1cccc(NC(=O)Cn2nc3c(N4CCN(c5ccccc5C)CC4)nccn3c2=O)c1`, the figures for the Inhibition in assay [1], in assay [2] and in assay [3] were 15.26%, 5.86% and -6.16%, respectively.
The corresponding values for `Cc1ccc(Sc2ccc3nn(CC(=O)Nc4ccc(Br)c(C)c4)c(=O)n3n2)cc1` are 2.67%, 11.69% and -8.57%.
In the case of `O=C(Cn1nc2c3cc(-c4ccc(Cl)cc4)nn3ccn2c1=O)Nc1ccc(F)cc1`, the Inhibition is recorded as 10.41% in assay [1], 1.82% in assay [2] and -10.24% in assay [3].
Turning to `COc1cccc(C(=O)Cn2nc3n(CCC(C)C)c(=O)c4sccc4n3c2=O)c1`, the Inhibition in assay [1] was -2.35%; in assay [2], 8.83%; in assay [3], -5.93%.
The corresponding values for `CCCn1c(=O)c2sccc2n2c(CCC(=O)NCCC34CC5CC(CC(C5)C3)C4)nnc12` are 9.89%, 5.72% and -25.69%.
For the compound `Cc1ccccc1Oc1nc2ccccc2n2c(=O)n(CC(=O)Nc3cccc(C(F)(F)F)c3)nc12`, the Inhibition in assay [1] is given as 12.65%; in assay [2], 1.53%; in assay [3] it was -23.54%.
Take `Cc1cc2nn(CC(=O)Nc3ccc(F)cc3Cl)c(=O)n2c(Nc2ccccc2C)n1`: the results for the Inhibition in assay [1], in assay [2] and in assay [3] were 1.95%, 30.65% and -16.44%, respectively.
Regarding `O=c1c2sccc2n2c(=O)n(Cc3ccc(Br)cc3)nc2n1Cc1cccs1`, the results for the Inhibition in assay [1], in assay [2] and in assay [3] were -4.09%, 49.64% and -28.37%, respectively.
The corresponding values for `Cc1nnc2c(=O)n(CC(=O)Nc3cccc(F)c3)c3ccccc3n12` are 11.8%, 1.2% and -2.05%.
As for `Cc1ccc(NC(=O)Cn2nc3ccc(SC(C)C)nn3c2=O)c(Cl)c1`, the Inhibition in assay [1] is on record as 9.56%; in assay [2], 10.62%; in assay [3], -1.74%.
The corresponding values for `O=c1c2sccc2n2c(=S)[nH]nc2n1CC1CCCO1` (centres undefined) are 6.97%, -1.18% and -5.63%.
Turning to `CSc1ccc(CNC(=O)CCc2nnc3c(N4CCCCC4)nc4ccccc4n23)cc1`, the Inhibition in assay [1] was 12.88%; in assay [2], 3.51%; in assay [3], -30.87%.
As to `COc1cccc(-n2ccn3c(SCc4ccc(F)cc4)nnc3c2=O)c1`, the Inhibition in assay [1] is given as 3.28%; in assay [2] it was 1.89%; in assay [3] it was -13.93%.
On to `CCc1nnc2c(S(=O)(=O)N(Cc3ccc(OC)c(F)c3)c3ccccc3)cccn12`, for which the Inhibition in assay [1] is 7.72%; in assay [2] it was -1.05%; in assay [3] it was -3.11%.
As to `CCc1ccccc1NC(=O)Cn1nc2c(Sc3ccccc3CC)nccn2c1=O`, the Inhibition in assay [1] is recorded as 12.45%; in assay [2] it was 3.69%; in assay [3] it was -11.06%.
The corresponding values for `Cc1ccc(N(Cc2ccc(F)cc2)S(=O)(=O)c2ccc3nnc(C)n3c2)cc1` are 5.71%, 1.54% and -13.44%.
The corresponding values for `Cn1c(=O)c2ccc(C(=O)NC3CCCC3)cc2n2c(SCC(=O)Nc3cc(F)ccc3F)nnc12` are 7.15%, 0.81% and -19.18%.
The corresponding values for `Cc1c(Cl)cccc1-n1ccn2c(=O)n(Cc3ccc(F)cc3)nc2c1=O` are -1.56%, 6.3% and -16.32%.
With `CC(C)Cn1c(=O)c2sccc2n2c(=O)n(Cc3ccccc3Cl)nc12`, the Inhibition in assay [1] is recorded as 3.91%; in assay [2], 1.39%; in assay [3], -28.89%.

For orientation: Inhibition means the relative decrease from the control value, in per cent.
